# From PubChem BioAssay AID1159580 (chemical genetic matrix, 2015)
# Among all 5,500 compounds or so, about 2,000 (36%) were called active. Not shown: some 18% with an inconclusive outcome. The list shows a part of the results. Unmarked numbers belong to inactive results. Rule as the data show it: active = normalized growth mostly below about 0.91 (no sharp cut-off); inconclusive = no clear call, values can overlap the other calls; inactive = mostly above about 0.92.
# Test: chemical genetic growth profiling, strain panel (AID 1159580);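 also: tested at 20 µM; growth read once vehicle control cultures reached saturation at 30 °C; 1 = growth at the plate median or of vehicle wells; lower values mean less growth of the strain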
# Details: S. cerevisiae deletion strains, growth OD
smiles,measurement,setting,value
CC1[C@H](C)OC(=O)CC(O)CC(O)CC(O)CCC(O)C(O)C[C@]2(O)CC(O)C(C(=O)O)C(CC(OC3O[C@H](C)[C@@H](O)[C@H](N)[C@@H]3O)/C=C/C=C/C=C/C=C/CC/C=C/C=C/[C@H](C)[C@H]1O)O2 (stereo not given in full),normalized growth,"locus YKL009W, strain mrt4, stronger effect = lower value",0.0887 (active)
same,normalized growth,"locus YKL068W, stronger effect = lower value",0.0555 (active)
same,normalized growth,"locus YKL085W, strain MDH1 (second series), stronger effect = lower value",0.0538 (active)
same,normalized growth,"locus YKL085W, strain MDH1, stronger effect = lower value",0.0538 (active)
same,normalized growth,"locus YKL160W, strain elf1, stronger effect = lower value",0.952
same,normalized growth,"locus YKL190W, strain CNB1, stronger effect = lower value",0.193 (active)
same,normalized growth,"locus YKR001C, strain vps1, stronger effect = lower value",0.0857 (active)
same,normalized growth,"locus YKR026C, strain gcn3, stronger effect = lower value",0.0734 (active)
same,normalized growth,"locus YKR091W, strain srl3, stronger effect = lower value",0.986
same,normalized growth,"locus YLL001W, strain dnm1, stronger effect = lower value",0.759 (active)
same,normalized growth,"locus YLL026W, stronger effect = lower value",0.446 (active)
same,normalized growth,"locus YLL041C, strain sdh2, stronger effect = lower value",0.913 (active)
same,normalized growth,"locus YLR027C, strain aat2, stronger effect = lower value",0.633 (active)
same,normalized growth,"locus YLR039C, strain RIC1, stronger effect = lower value",0.0871 (active)
same,normalized growth,"locus YLR058C, strain SHM2, stronger effect = lower value",0.374 (active)
same,normalized growth,"locus YLR102C, strain apc9, stronger effect = lower value",0.283 (active)
same,normalized growth,"locus YLR113W, strain HOG1, stronger effect = lower value",0.124 (active)
same,normalized growth,"locus YLR221C, strain rsa3, stronger effect = lower value",0.36 (active)
same,normalized growth,"locus YLR258W, strain gsy2, stronger effect = lower value",0.857 (active)
same,normalized growth,"locus YLR262C, strain YPT6 (second series), stronger effect = lower value",0.799 (active)
same,normalized growth,"locus YLR262C, strain YPT6, stronger effect = lower value",0.0948 (active)
same,normalized growth,"locus YLR268W, strain sec22, stronger effect = lower value",0.119 (active)
same,normalized growth,"locus YLR320W, strain mms22, stronger effect = lower value",1
same,normalized growth,"locus YLR330W, strain CHS5, stronger effect = lower value",0.176 (active)
same,normalized growth,"locus YLR342W, strain FKS1 (second series), stronger effect = lower value",0.126 (active)
same,normalized growth,"locus YLR342W, strain FKS1, stronger effect = lower value",0.376 (active)
same,normalized growth,"locus YLR357W, strain rsc2, stronger effect = lower value",0.123 (active)
same,normalized growth,"locus YLR370C, strain arc18, stronger effect = lower value",0.0729 (active)
same,normalized growth,"locus YLR371W, strain rom2, stronger effect = lower value",0.112 (active)
same,normalized growth,"locus YLR384C, strain iki3, stronger effect = lower value",0.907 (active)
same,normalized growth,"locus YLR418C, strain cdc73, stronger effect = lower value",0.202 (active)
same,normalized growth,"locus YML016C, strain PPZ1, stronger effect = lower value",0.841 (active)
same,normalized growth,"locus YML032C, strain rad52, stronger effect = lower value",0.333 (active)
same,normalized growth,"locus YML120C, strain ndi1, stronger effect = lower value",0.0634 (active)
same,normalized growth,"locus YML124C, strain tub3, stronger effect = lower value",0.103 (active)
same,normalized growth,"locus YMR058W, strain fet3, stronger effect = lower value",0.318 (active)
same,normalized growth,"locus YMR078C, strain ctf18, stronger effect = lower value",0.612 (active)
same,normalized growth,"locus YMR125W, strain sto1, stronger effect = lower value",0.112 (active)
same,normalized growth,"locus YMR129W, stronger effect = lower value",0.0795 (active)
same,normalized growth,"locus YMR205C, strain PFK2, stronger effect = lower value",0.916
same,normalized growth,"locus YMR223W, strain ubp8, stronger effect = lower value",0.0876 (active)
same,normalized growth,"locus YMR231W, strain pep5, stronger effect = lower value",0.839 (active)
same,normalized growth,"locus YMR263W, strain SAP30, stronger effect = lower value",0.0585 (active)
same,normalized growth,"locus YMR307W, strain GAS1, stronger effect = lower value",0.103 (active)
same,normalized growth,"locus YNL067W, strain RPL9B, stronger effect = lower value",0.0572 (active)
